Experimental findings from the supplement of paper PMC8699584 are described below.

Broadly, the cell viability is a read-out of living cells in per cent, often relative to untreated cells.

Counter-ions that a name gives are not always drawn. ± gives the standard deviation of the averaged measurements.

Experiment [1] deals with Molm13. The experiment in a line: cell viability relative to DMSO control (bortezomib = 0%); higher = less growth inhibition. To be noted: 10 nM; 72 h. In short, it runs like this:
(§1)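 Cell viability was assessed by CellTiter-Glo luminescence. Acute myeloid leukemia cells were seeded at 1000 cells per well in 50 µL on a 384-well library of 679 compounds at a single 10 nM dose for 72 h. Per-plate linear regression set DMSO-treated cells at 100% and positive-control-treated cells at 0%.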

For experiment [2], the system named is Mv4-11. The experiment is described as above. To be noted: 10 nM; 72 h. The gist of the method:
as §1

As for `C[C@H]1[C@H](C)CC[C@]2(C(=O)O[C@@H]3O[C@H](CO[C@@H]4O[C@H](CO)[C@@H](O[C@@H]5O[C@H](C)[C@H](O)[C@@H](O)[C@H]5O)[C@H](O)[C@H]4O)[C@@H](O)[C@H](O)[C@H]3O)CC[C@]3(C)C(=CC[C@@H]4[C@@]5(C)C[C@@H](O)[C@H](O)[C@@](C)(CO)[C@@H]5CC[C@]43C)[C@H]12` [Asiaticoside], the values for the cell viability in experiment [1] and in experiment [2] were 108 ± 13% and 114 ± 2.9%, respectively.

On to `Cc1c(Cn2c(C)nc3c(C(=O)O)cc(N4CCOCC4)cc32)cccc1C(F)(F)F`, for which the figures for the cell viability in experiment [1] and in experiment [2] were 102 ± 5.3% and 110 ± 17%, respectively.

`CCCCCCCCCCCCCCCCOP(=O)([O-])OCC[N+](C)(C)C` [Miltefosine]: the figures for the cell viability in experiment [1] and in experiment [2] were 76.2 ± 20% and 102 ± 7.5%, respectively.

Turning to `COc1ccc(C2CC(=O)c3c(O)cc(OC4OC(COC5OC(C)C(O)C(O)C5O)C(O)C(O)C4O)cc3O2)cc1OC` (stereo not given) [Methyl hesperidin], the cell viability in experiment [1] came out at 109 ± 12%; in experiment [2], 117 ± 20%.

For `Cc1ccc(C(=O)N(CCCN)[C@@H](c2oc3cc(Cl)ccc3c(=O)c2Cc2ccccc2)C(C)C)cc1`, the values for the cell viability in experiment [1] and in experiment [2] were 2.68 ± 8.6% and -0.7 ± 5.9%, respectively.

`CC1(C)CC(=O)C2=C(C1)NC(=S)NC2c1cccc(O)c1` (stereo not given) [Dimethylenastron]: the cell viability in experiment [1] was 91 ± 2.6%; in experiment [2], 109 ± 4.5%.

Regarding `C=CC(=O)N1CCC(Oc2cc3c(Nc4ccc(Cl)c(Cl)c4F)ncnc3cc2OC)CC1` [Poziotinib (HM781-36B)], the cell viability in experiment [1] was 111.4 ± 0.44%; in experiment [2], 113 ± 10%.

Take `Cc1oncc1C(=O)Nc1ccc(C(F)(F)F)cc1` [Leflunomide]: the cell viability in experiment [1] came to 91.3 ± 23%; in experiment [2], 118 ± 29%.

Regarding `COc1cc(Nc2ncc(F)c(Nc3ccc4c(n3)N(COP(=O)(O)O)C(=O)C(C)(C)O4)n2)cc(OC)c1OC` [Fostamatinib (R788)], the values for the cell viability in experiment [1] and in experiment [2] were 99.7 ± 0.34% and 104 ± 1.8%, respectively.

Regarding `CS(=O)(=O)c1ccc(-c2cnc(N)c(C(=O)Nc3ccccc3)n2)cc1`, the cell viability in experiment [1] was found to be 83.9 ± 3.9%; in experiment [2] it was 93.76 ± 0.24%.

Regarding `O=C(Nc1ccc(CN2CCOCC2)cc1)c1ccc(-c2cccc(Cl)c2)o1`, the cell viability in experiment [1] came to 113 ± 2.9%; in experiment [2], 120 ± 6%.

For `Oc1cccc(-c2nc(N3CCOCC3)c3sccc3n2)c1` [PI3-Kinase ? Inhibitor 2], the cell viability came to 108.6 ± 0.5% in experiment [1] and 120 ± 22% in experiment [2].

With `CNC(=O)c1ccc(C)c(-n2c(C)cc(OCc3ccc(F)cc3F)c(Br)c2=O)c1`, the cell viability turned out to be 97.9 ± 3.1% in experiment [1] and 110 ± 1.8% in experiment [2].

Turning to `O=c1c(-c2ccc(O)cc2)coc2cc(O)cc(O)c12` [Genistein], the cell viability in experiment [1] stood at 104 ± 4.5%; in experiment [2] it was 122 ± 24%.

Regarding `CNC(=O)c1cc(Oc2ccc(NC(=O)Nc3ccc(Cl)c(C(F)(F)F)c3)cc2)ccn1`, the results for the cell viability in experiment [1] and in experiment [2] were 45 ± 3.3% and 45.2 ± 5.3%, respectively.

On to `COc1cc(/C=C(\C#N)C(N)=O)cc(CSc2nc3ccccc3s2)c1O`, for which the cell viability stood at 112 ± 4.3% in experiment [1] and 93.1 ± 5.8% in experiment [2].

Take `Cc1ccc(Nc2nccc(N(C)c3ccc4c(C)n(C)nc4c3)n2)cc1S(N)(=O)=O` [Pazopanib]: the cell viability in experiment [1] is 101 ± 36%; in experiment [2], 104 ± 4.1%.

`Cc1nc(-c2cn3c(n2)-c2ccc(-c4cnn(C(C)(C)C(N)=O)c4)cc2OCC3)n(C(C)C)n1`: the cell viability in experiment [1] worked out at 94.6 ± 8.3%; in experiment [2], 123 ± 5.4%.

`CN1CCN(c2ccc(Nc3cc(-c4cccc(-n5ccc6cc(C7CC7)cc(F)c6c5=O)c4CO)cn(C)c3=O)nc2)CC1`: the results for the cell viability in experiment [1] and in experiment [2] were 99.6 ± 8.6% and 107 ± 8.8%, respectively.

For the compound `O=C(Nc1cccc(Cl)c1)Nc1ncc(CCNc2ncnc3ccsc23)s1` [SNS-314 Mesylate], the cell viability is 64.7 ± 13% in experiment [1] and 84.75 ± 0.26% in experiment [2].

`O=C(NC(CO)c1ccc(F)c(Cl)c1)c1cc(-c2[nH]ncc2-c2cccc(Cl)c2)c[nH]1` (stereo not given): the cell viability in experiment [1] was 116 ± 16%; in experiment [2], 110 ± 7.8%.

For the compound `CC(C)(C)Cn1c(N)nc2ccc(-c3[nH]c(C(C)(C)C)nc3-c3ccc(F)cc3)nc21`, the cell viability in experiment [1] was found to be 100 ± 12%; in experiment [2] it was 84.9 ± 21%.

As for `CC(C)(C)NS(=O)(=O)c1cncc(-c2cc(F)c3nc(N)nn3c2)c1`, the cell viability in experiment [1] turned out to be 95.9 ± 22%; in experiment [2] it was 105 ± 1.1%.

On to `Clc1cnccn1` [2-Chloropyrazine], for which the cell viability in experiment [1] was 113 ± 6.1%; in experiment [2], 94.5 ± 27%.

`Cc1cc(Nc2nn(-c3ccccc3)c(=O)c3ccccc23)n[nH]1` [Phthalazinone pyrazole]: the results for the cell viability in experiment [1] and in experiment [2] were 94.1 ± 9.4% and 101 ± 15%, respectively.

In the case of `COC(=O)Nc1nc2cc(C(=O)c3cccs3)ccc2[nH]1` [Nocodazole], the cell viability came to 112.8 ± 0.63% in experiment [1] and 105.5 ± 0.46% in experiment [2].

As for `CC(C)c1cnc(NC(=O)Cc2ccccc2)s1`, the cell viability in experiment [1] stood at 92.8 ± 37%; in experiment [2], 98.7 ± 9.3%.

As to `CNC(=O)c1cccc(-c2ccc3c(N4CCOC[C@@H]4C)nc(N4CCOC[C@@H]4C)nc3n2)c1`, the cell viability in experiment [1] was found to be 83.69 ± 0.63%; in experiment [2], 98.5 ± 20%.

Take `COc1cc2ncnc(Nc3ccc(O)cc3)c2cc1OC` [Janex 1]: the cell viability in experiment [1] worked out at 101 ± 12%; in experiment [2], 111 ± 5.3%.

In the case of `Cn1cnc2nc(NCCO)nc(NCc3ccccc3)c21` [Iso-Olomoucine], the cell viability was determined as 119 ± 15% in experiment [1] and 113 ± 9.7% in experiment [2].

`O=C1NC(=O)/C(=C/c2ccc3nccnc3c2)S1`: the cell viability in experiment [1] is 102 ± 17%; in experiment [2] it was 113 ± 4.8%.

Turning to `CCCCCCCCCCCC(=O)NC[C@]1(C)CCC[C@]2(C)c3ccc(C(C)C)cc3CCC12` (stereo not given in full) [Lauric Acid Leelamide], the cell viability in experiment [1] was found to be 93 ± 7.2%; in experiment [2] it was 104 ± 12%.

In the case of `CN(C)C(=N)NC(=N)N` [Metformin hydrochloride], the values for the cell viability in experiment [1] and in experiment [2] were 104 ± 25% and 90.48 ± 0.55%, respectively.

As for `O=C(O)CN1C(=O)c2c(I)c(I)c(I)c(I)c2C1=O`, the cell viability in experiment [1] was 126 ± 38%; in experiment [2] it was 107 ± 3.2%.

Consider `Cn1cc(C2=C(c3cn(CCCSC(=N)N)c4ccccc34)C(=O)NC2=O)c2ccccc21` [Ro 31-8220 Mesylate], for which the cell viability was determined as 108 ± 2.3% in experiment [1] and 102 ± 4% in experiment [2].
